The source of these data is PubChem BioAssay AID1362 (SRMLSC, 2008).

The nature of this assay: growth inhibition of WT strain, primary screen, mitochondrial fusion inhibitor project, WT and mutant strains, chemical genetic (AID 1362). Conditions: mitochondrial fusion phenotypic screen, at 10 µM.
Where [1] appears, read: WT strain, growth inhibition, stronger effect = higher value.

Screen size: about 190,000 compounds; about 4,000 (2.1%) were called active. Rule as the data show it: active = inhibition above about 58%; inactive = the rest, inconclusive results apart; tested in S. cerevisiae. What follows is part of a selection rich in actives, with near analogues and random picks from the rest.

By inhibition is commonly meant the drop in the measured response relative to a control, in per cent. As for `COc1ccc(-c2ccc(CCC(=O)O)n2-c2ccc(O)cc2)cc1`, the inhibition is, setting by setting: under setting [1], -12.3% (inactive); (mutant strain inhibition) -2.11%.

Consider `Cc1ccc(S(=O)(=O)Nc2nc(N)n(-c3ccccc3)n2)cc1`, for which the inhibition was -0.46% (inactive) under setting [1] and 3.67% (mutant strain inhibition).

Turning to `COc1ccc(-c2cc(C3CCN(c4ncccc4[N+](=O)[O-])CC3)[nH]n2)cc1`, the inhibition is 72.2% (active) under setting [1] and 40.6% (mutant strain inhibition).

Turning to `CC1=NN(c2cccc(Cl)c2)C(=O)C12CC(C)=C(C)CS2` (stereo not drawn), the inhibition was 71.2% (active) under setting [1] and 49.2% (mutant strain inhibition).

Take `Cc1ccccc1CC1(CO)CCCN(Cc2ccc3c(c2)OCCO3)C1` (stereo not drawn): the inhibition by setting is: under setting [1], -4.77% (inactive); (mutant strain inhibition) 1.77%.

Regarding `O=C(c1ccccc1)c1ccc(OCC(O)CN2CCCC2)cc1` (stereo not drawn), the inhibition was -8.18% (inactive) under setting [1] and 5.68% (mutant strain inhibition).

Regarding `Cc1ccc(C(=O)/C=C/c2c(C)nn(-c3ccccc3)c2Cl)cc1`, the inhibition reads like this: under setting [1], 59.5% (active); (mutant strain inhibition) -6.72%.

As to `CCOC(=O)c1ccccc1NS(=O)(=O)c1ccc(OC)cc1`, the inhibition under setting [1] is 38% (inactive) and the inhibition (mutant strain inhibition) was 30.7%.

Consider `Cc1nc2sc(C(=O)c3ccccc3)c(N)c2c2c1CCCC2`, for which the inhibition reads like this: under setting [1], 66.8% (active); (mutant strain inhibition) 35.7%.

For `CC(=O)Nc1nc2ccccc2n1Cc1ccc(C)cc1`, the inhibition reads like this: under setting [1], 15.3% (inactive); (mutant strain inhibition) 15.5%.

As for `COc1ccc(C2CC(c3cccs3)=NN2C(=O)CSc2nnc(N)s2)cc1OC` (stereo not drawn), the inhibition by setting is: under setting [1], -8.12% (inactive); (mutant strain inhibition) -5.34%.

In the case of `Cc1nnc(SCC(=O)N2c3ccccc3C(C)(c3ccc(Cl)cc3)CC2(C)C)s1` (stereo not drawn), the inhibition reads like this: under setting [1], 68.9% (active); (mutant strain inhibition) 10.2%.

`CN(C)S(=O)(=O)c1cccc(NC(=O)COC(=O)/C=C/c2cccs2)c1`: the inhibition by setting is: under setting [1], 0.4% (inactive); (mutant strain inhibition) -0.76%.

With `O=C(Nc1ccc(Cl)cc1)c1ccsn1`, the inhibition is 12.9% (inactive) under setting [1] and 28% (mutant strain inhibition).

Turning to `O=C(COc1ccccc1[N+](=O)[O-])NC1CC1`, the inhibition reads like this: under setting [1], -0.95% (inactive); (mutant strain inhibition) 8.16%.

Take `COc1cc(CNC2CCCCC2)c(Br)cc1OC1CCCC1`: the inhibition was 18.3% (inactive) under setting [1] and 20.6% (mutant strain inhibition).

As to `CCC1(C)Cc2c(sc3nc(SC)nc(N)c23)CO1` (stereo not drawn), the inhibition under setting [1] was -20.9% (inactive) and the inhibition (mutant strain inhibition) is -10.7%.

With `c1ccc2c(NC3C4CC5CC(C4)CC3C5)nc(N3CCOCC3)nc2c1` (stereo not drawn), the inhibition runs as follows: under setting [1], 69.3% (active); (mutant strain inhibition) 45.5%.

As for `O=C(NCc1ccccn1)Nc1ccc(F)cc1`, the inhibition is, setting by setting: under setting [1], -29.6% (inactive); (mutant strain inhibition) -0.93%.

For `Cc1ccccc1CSc1nnc(-c2ccccc2)c(=O)[nH]1`, the inhibition by setting is: under setting [1], 12.9% (inactive); (mutant strain inhibition) -13.6%.

`Cc1cc(C)cc(NC(=S)NCc2ccc(F)cc2)c1`: the inhibition under setting [1] was 42.3% (inactive) and the inhibition (mutant strain inhibition) is 3.44%.

Consider `FC(F)(F)c1cc(-c2ccco2)nc(N2CCOCC2)n1`, for which the inhibition runs as follows: under setting [1], 7.84% (inactive); (mutant strain inhibition) 9.26%.

On to `COc1ccc(C(=O)CSc2nnc(-c3ccco3)o2)cc1`, for which the inhibition reads like this: under setting [1], -6.52% (inactive); (mutant strain inhibition) -35.3%.

On to `CCOC(=O)C1=C(CC)Nc2ccccc2N=C1N`, for which the inhibition is -42.2% (inactive) under setting [1] and -18.4% (mutant strain inhibition).

For `CCn1c(-c2ccncc2)n[nH]c1=S`, the inhibition runs as follows: under setting [1], 5.96% (inactive); (mutant strain inhibition) 13.5%.

Consider `CCCCNC(=O)N1CCN(S(C)(=O)=O)CC1`, for which the inhibition was 3.54% (inactive) under setting [1] and 2.85% (mutant strain inhibition).

As for `COc1ccc(CCc2nnc(CCC(=O)NCc3cnn(-c4ccccc4C)c3)o2)cc1`, the inhibition by setting is: under setting [1], 12.2% (inactive); (mutant strain inhibition) 7.75%.

For `CN(C)S(=O)(=O)c1cccc(C(=O)Nc2cccnc2)c1`, the inhibition is -9.84% (inactive) under setting [1] and 2.94% (mutant strain inhibition).

On to `CC(=O)Nc1cc(C(=O)O)ccc1S(=O)(=O)c1ccc(Cl)cc1`, for which the inhibition was 8.84% (inactive) under setting [1] and 41.8% (mutant strain inhibition).

With `COCCNc1nc(-n2nc(C)cc2C)nc2sc3c(c12)CCCC3`, the inhibition was 18.8% (inactive) under setting [1] and 0% (mutant strain inhibition).

As for `Cc1ccc(OCC(=O)Nc2ccc(S(=O)(=O)Nc3ccccn3)cc2)cc1`, the inhibition runs as follows: under setting [1], -2.17% (inactive); (mutant strain inhibition) -9.5%.

As to `Cc1c(Cl)cccc1NC(=S)N(Cc1ccccc1)Cc1cccnc1`, the inhibition runs as follows: under setting [1], 32.8% (inactive); (mutant strain inhibition) 35.6%.

Take `Cc1ccccc1NC(=O)c1ccccc1`: the inhibition reads like this: under setting [1], -1% (inactive); (mutant strain inhibition) -29.4%.

`O=C(CS(=O)(=O)Cc1ccccc1)Nc1cccnc1`: the inhibition was 90.1% (active) under setting [1] and 19.3% (mutant strain inhibition).

Consider `O=[N+]([O-])c1ccccc1N/N=C1\CCc2ccccc21`, for which the inhibition is, setting by setting: under setting [1], -0.84% (inactive); (mutant strain inhibition) 3.81%.

Regarding `CC(C)Oc1ccc(Cc2n[nH]c(=S)n2Cc2ccccc2)cc1Cl`, the inhibition is 66.9% (active) under setting [1] and 17.8% (mutant strain inhibition).

For the compound `O=C(NCc1nnc(SCC(=O)N2CCCc3ccccc32)o1)c1ccccc1F`, the inhibition was 1.27% (inactive) under setting [1] and -4.18% (mutant strain inhibition).

`Cc1cccc(C)c1NC(=O)C1(N(C(=O)c2ccccn2)c2ccc(O)cc2)CCCCC1`: the inhibition by setting is: under setting [1], 0.64% (inactive); (mutant strain inhibition) -13.5%.

In the case of `COc1ccc(NC(=S)Nc2ccc(S(N)(=O)=O)cc2)c(C)c1`, the inhibition was 13.8% (inactive) under setting [1] and 6.64% (mutant strain inhibition).

On to `COc1cc(C)c(S(=O)(=O)N2CCOCC2)c(C)c1C`, for which the inhibition under setting [1] was -12.4% (inactive) and the inhibition (mutant strain inhibition) came to -18.1%.

In the case of `S=C(NCC1COc2ccccc2O1)Nc1ccc(Br)cc1` (stereo not drawn), the inhibition by setting is: under setting [1], 5.47% (inactive); (mutant strain inhibition) 7.77%.

In the case of `Cn1c(N)c(C(=O)COC(=O)c2ccccc2NCc2ccco2)c(=O)n(C)c1=O`, the inhibition is 12.2% (inactive) under setting [1] and -19.6% (mutant strain inhibition).

As for `CCOc1ccc(C2c3[nH]c4ccccc4c3CCN2Cc2cn(CC)nc2C)cc1` (stereo not drawn), the inhibition was 36% (inactive) under setting [1] and 39.9% (mutant strain inhibition).

As to `COc1ccc(OC)c2c(N)c(C#N)c(C(F)(F)C(F)(F)F)nc12`, the inhibition under setting [1] was 61.3% (active) and the inhibition (mutant strain inhibition) turned out to be -8.43%.
